Records with an inconclusive call do not appear. Entries that show only a call come without a potency. Activity calls are given as the source filed them. Calls follow the shape of the dose curve; as a rule, active = well fitted curve in the direction sought with a large enough effect; inconclusive = small, poorly fitted or top-dose-only effect, or another doubt; inactive = no such curve, though single readings can be large; an effect the other way counts as inactive or inconclusive.
Assays:
[1] = target: Aldehyde dehydrogenase, mitochondrial (Homo sapiens) (UniProt P05091); assay: qHTS for Inhibitors of the Aldehyde Dehydrogenase Family (ALDH2) Primary screen (AID 2061308); also: nearly all actives have a fitted effect of over 55% in size
[2] = target: Retinaldehyde dehydrogenase 3 (Homo sapiens) (UniProt P47895); assay: qHTS for Inhibitors of the Aldehyde Dehydrogenase Family (ALDH1A3) Primary screen (AID 2061315)

| SMILES | Potency [1] | Potency [2] |
| --- | --- | --- |
| Cc1cc(C)n2ncc(C(=O)Nc3ccc4c(c3)CCC4)c2n1 | inactive | inactive |
| Cc1c(P(=S)(c2ccccc2)c2ccccc2)[n+]2ccccc2n1CCc1ccccc1 | inactive | inactive |
| Cc1ccccc1OC1=NS(=O)(=O)c2ccccc21 | inactive | inactive |
| O=S(=O)(NC1CCCC(NS(=O)(=O)c2c(F)cccc2F)C1)c1ccc2c(c1)OCCO2 (stereo not given) | inactive | inactive |
| C[C@@]12CC[C@@H]3[C@@](CC[C@H]4[C@@]3(C)CCC[C@@]4(C)C(=O)O)(CC1=O)C2 | inactive | inactive |
| Cc1cc(N[S+](=O)([O-])c2ccc(NC(=O)Cc3nc4ccc(Cl)cc4[nH]3)cc2)no1 | inactive | inactive |
| Cc1cc2c(s1)c1cnn(Cc3ccc4ccccc4c3)c(=O)c1n2C | inactive | inactive |
| C#C[C@]1(O)CC[C@H]2[C@@H]3CCC4=C/C(=N/O)CC[C@@H]4[C@H]3CC[C@@]21CC | inactive | inactive |
| CCNC(=O)c1ccc(-c2ccc3ncnc(N4CCOCC4)c3c2)o1 | inactive | inactive |
| Cc1cc(NS(=O)(=O)c2ccc(NC(=O)Cc3cccc(Cl)c3)cc2)no1 | inactive | inactive |
| CCCn1c(-c2ccc(F)cc2)nc2c(NCCN(C)C)nc(C)nc21 | inactive | inactive |
| Cc1ccc(NS(=O)(=O)c2ccc3c(c2)CCC(=O)N3)cc1C | inactive | inactive |
| N#Cc1c(-c2ccco2)no[n+]1[O-] | inactive | inactive |
| FC(F)(F)c1cccc(-c2nc(NCc3ccc(-c4cccnc4)cc3)c3ccccc3n2)c1 | inactive | inactive |
| O=C(OCC#CCSc1nnc(-c2cccc3ncccc23)o1)c1ccc(F)cc1 | inactive | inactive |
| COC(=O)C(CC1(O)c2ccccc2N2C(=O)C(C)(C)N(O)C21)n1cnc2ccccc2c1=O (stereo not given) | inactive | inactive |
| Cc1ccc(OCCn2c(CCNCC3CCCCC3)nc3ccccc32)cc1 | inactive | inactive |
| COC(=O)c1cc2c(s1)c1cnn(Cc3ccccc3F)c(=O)c1n2C | inactive | inactive |
| Cc1ccc(-c2cc(C(=O)NCC[S+](=O)([O-])O)c3ccccc3n2)cc1C | inactive | inactive |
| O=[N+]([O-])c1cccc(CNc2ccc(S(=O)(=O)Nc3nccs3)cc2)c1O | inactive | inactive |

| SMILES | Potency [1] | Potency [2] |
| --- | --- | --- |
| O=c1c2ccccc2nc(-c2ccccc2O)n1Cc1ccccc1 | inactive | inactive |
| CCCn1c(C)nc2c(NCC(C)(C)CN(C)C)nc(C)nc21 | inactive | inactive |
| O=[S+]([O-])(/C=C/c1nc(Nc2cc(F)cc(F)c2)c2ncn(CC(F)F)c2n1)c1ccccc1 | inactive | inactive |
| CCn1cnc2c(NCCc3cccnc3)nc(C#N)nc21 | inactive | inactive |
| Cc1cc(C)nc(NC(=S)N2CCN(c3cc(Br)cc(C(F)(F)F)c3)CC2)c1 | inactive | inactive |
| O=C(NCCc1nc2ccccc2n1CCOc1ccc(C(F)(F)F)cc1)C1CCCCC1 | inactive | inactive |
| Cc1cc2c(s1)c1c(n2C)C(=O)N(Cc2ccccc2F)C1 | inactive | inactive |
| O=C(Cc1ccc2ccccc2c1)Nc1ccc(S(=O)(=O)Nc2nccs2)cc1 | inactive | inactive |
| CCOc1ccccc1-c1nnc2n1N=C(c1cc(OC)ccc1OC)CS2 | inactive | inactive |
| COc1cccc(CNc2ccc(S(=O)(=O)Nc3nc4c(C)cccc4s3)cc2)c1O | inactive | inactive |
| O=C1CCc2cc(S(=O)(=O)Nc3cccc(-c4ccccc4)c3)ccc2N1 | inactive | inactive |
| Cc1cc(C)nc(NC(=S)N2CCN(c3ccc4occc4c3)CC2)c1 | inactive | inactive |
| O=C(c1ccc(F)c(F)c1Nc1ccc(I)cc1F)N1CC(O)(C2CCCCN2)C1 (stereo not given) | inactive | inactive |
| O=C1CCc2cc(S(=O)(=O)Nc3ccc4ncccc4c3)ccc2N1 | inactive | inactive |
| COc1ccc(NS(=O)(=O)c2ccccc2)cc1NS(=O)(=O)c1ccccc1 | inactive | inactive |
| Cc1csc(CNc2ncnc3ccc(-c4ccc5c(c4)OCCO5)cc23)c1 | inactive | inactive |
| O=C(OCC#CCSc1nnc(-c2cccc3ccccc23)o1)c1ccccc1 | inactive | inactive |
| CN(CCc1cccs1)c1ncnc2ccc(-c3ccc4c(c3)OCO4)cc12 | inactive | inactive |
| Cc1ccc(S(=O)(=O)n2cc(C(=O)Nc3nc(-c4ccccc4)cs3)c3ccccc32)cc1 | inactive | inactive |
| CCNC(=O)c1ccc(-c2ccc3ncnc(NCc4ccc(C)o4)c3c2)o1 | inactive | inactive |
